TDP1 cell CPT – qHTS for Inhibitors of human tyrosyl-DNA phosphodiesterase 1 (TDP1): qHTS in cells in presence of CPT | chicken DT40 Tdp1-/-;hTDP1 cells + 20 nM CPT, ATP luminescence, 48 h | Potency, µM (titrated, usually from 46.2 µM), for the others: at the top dose activity change, negative = growth inhibition, actives largely listed as inhibitors | hit rate 12% among 420,000 | AID 686979, 2013; further: potency means the concentration at half of the fitted maximal effect; nearly all actives have a fitted effect of over 55% in size
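Cell growth measured by CellTiter-Glo luminescence after a minimum 48 h, 37 C compound exposure with 20 nM CPT in Tdp1-knockout DT40 cells stably expressing hTDP1, seeded 400/well; qHTS titration format.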
TDP1 block – qHTS Assay for Inhibitors of Tyrosyl-DNA Phosphodiesterase (TDP1); Potency, µM (titrated, usually from 130 µM), for inactives: at the highest dose activity change, negative = inhibition, hits mostly inhibitors; hit rate 0.28% among 350,000; Tyrosyl-DNA phosphodiesterase 1 (Homo sapiens), Q9NUW8; recombinant TDP1, AlphaScreen DNA substrate cleavage; AID 485290, 2010; further: potency means the concentration at half of the fitted maximal effect; nearly all actives have a fitted effect of over 40% in size
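Enzyme-compound mixtures sat 15 min at room temperature, followed by a 5 min reaction with 15 nM final substrate and 10 min with AlphaScreen beads. Recombinant human Tdp1 was used at 1 nM final.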
Six1-Eya2 inh – qHTS Assay for Inhibitors of the Six1/Eya2 Interaction | AID 651725, 2012 | AlphaScreen GST-Six1/His-Eya2 binding, biochemical; stronger effect = lower value | hit rate 0.56% among 360,000 | activity change, % (test concentration not listed) | Homeobox protein SIX1 (Homo sapiens) + Protein phosphatase EYA2 (Homo sapiens), …; in the data active means activity change below about -65%; inconclusive means mostly about -30% to -63%
Target sequence (O00167 whole entry, looked up): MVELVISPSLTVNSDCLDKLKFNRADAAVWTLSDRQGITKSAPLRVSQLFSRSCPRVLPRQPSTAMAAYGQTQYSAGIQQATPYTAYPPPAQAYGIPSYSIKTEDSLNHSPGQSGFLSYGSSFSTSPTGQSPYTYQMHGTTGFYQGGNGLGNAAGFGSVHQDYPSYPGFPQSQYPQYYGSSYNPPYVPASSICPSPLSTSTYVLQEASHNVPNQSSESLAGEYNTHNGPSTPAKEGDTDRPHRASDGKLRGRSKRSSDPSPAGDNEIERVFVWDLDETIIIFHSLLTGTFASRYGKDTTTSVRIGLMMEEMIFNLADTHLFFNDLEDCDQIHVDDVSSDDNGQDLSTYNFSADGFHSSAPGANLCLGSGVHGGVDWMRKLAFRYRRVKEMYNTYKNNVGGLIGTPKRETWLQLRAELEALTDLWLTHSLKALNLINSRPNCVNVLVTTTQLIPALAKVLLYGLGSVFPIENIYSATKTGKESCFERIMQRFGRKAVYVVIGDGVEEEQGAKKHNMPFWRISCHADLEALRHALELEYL
Target sequence (Q15475 whole entry, looked up): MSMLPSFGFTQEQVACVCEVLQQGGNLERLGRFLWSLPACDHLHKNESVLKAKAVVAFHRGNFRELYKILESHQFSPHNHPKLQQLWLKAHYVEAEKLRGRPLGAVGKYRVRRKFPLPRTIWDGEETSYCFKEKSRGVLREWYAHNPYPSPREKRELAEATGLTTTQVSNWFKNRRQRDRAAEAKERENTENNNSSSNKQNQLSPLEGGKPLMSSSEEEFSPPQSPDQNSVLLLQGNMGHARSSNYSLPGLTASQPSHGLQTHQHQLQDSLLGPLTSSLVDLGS
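GST-Six1 + His-Eya2 (5X stock: 250/500 nM); Tris pH 8.0, 300 mM NaCl, 0.05% BSA, 0.02% Tween 20; GSH donor/Ni acceptor beads; 1 h 37 °C dark; AlphaScreen readout.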
TDP1 cell noCPT – qHTS for Inhibitors of human tyrosyl-DNA phosphodiesterase 1 (TDP1): qHTS in cells in absence of CPT. hit rate 15% among 420,000. DT40 Tdp1-/- hTDP1 cells, no CPT, ATP luminescence, 48 h. Potency, µM (series often up to 46.2 µM), for inactives: at the highest dose activity change, negative = growth inhibition, hits mostly inhibitors. AID 686978, 2013; further: potency means the concentration at half of the fitted maximal effect; nearly all actives have a fitted effect of over 55% in size
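A cellular qHTS used chicken DT40 cells lacking endogenous Tdp1 but carrying stably transfected human TDP1. Compounds were applied without camptothecin, and cell growth kinetics were judged by ATP-dependent luminescence after ≥48 hr.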
CtBP-E1A blk – qHTS Assay for Inhibitors of the CtBP/E1A Interaction | hit rate 0.49% among 340,000 | activity change, % (test concentration not listed) | AlphaScreen GST-E1A/His-CtBP binding, 1536-well; stronger effect = lower value | AID 651724, 2012; in the data active means activity change below about -65%; inconclusive means mostly about -30% to -63%
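AlphaScreen with 125 nM GST-E1A and 125 nM His-CtBP (5X stocks) in Tris pH 8.0, 300 mM NaCl, BSA, Tween 20, TCEP. Compounds preincubated 2 h at 37 deg C, then glutathione donor/nickel acceptor beads added for 1 h at 37 deg C in dark.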
IL1B secr inh – qHTS for Inhibitors of Inflammasome Signaling: IL-1-beta AlphaLISA Primary Screen. THP-1 LPS/ATP IL-1B secretion, AlphaLISA, 16 h; stronger effect = lower value. activity change, % at 57.5 µM. hit rate 4.7% among 360,000. AID 743279, 2014; in the data active means activity change below about -50%; inconclusive means mostly about -30% to -49%
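THP-1 cells pretreated 1 hr with compounds (up to 57.5 uM final), then stimulated with LPS (250 ng/mL final) plus ATP (1.25 mM final); secreted IL-1B measured by AlphaLISA after 16 hr, decreased signal indicating inhibition.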
An asterisk follows results filed as active; u = inconclusive; x = not tested or not shown; [ ] = another dose, or the depositor's remark. Most compounds without a hit are left out; they make up all but 18% or so of the library. Unless noted, the call rests on the fitted dose curve; in most records, active means well fitted curve in the direction sought with a large enough effect; inconclusive means small, poorly fitted or top-dose-only effect, or another doubt; inactive means no such curve, though single readings can be large; an effect the other way counts as inactive or inconclusive. On the % scale 0 is the no-effect control and ±100 the full control effect.

SMILES	TDP1 cell CPT	TDP1 block	Six1-Eya2 inh	TDP1 cell noCPT	CtBP-E1A blk	IL1B secr inh
Cc1ccc(S(=O)(=O)N(C)Cc2nc(-c3ccncc3)no2)cc1	u	-1.0%	0.7	u	6.3	25.1
Cc1ccc(CN2C(=O)CCC2C(=O)NCCCN2CCCC(C)C2)cc1 (centres undefined)	9.0%	3.1%	-0.7	10.2%	-19.9	48.6
N#Cc1c(-c2cccs2)cc(-c2ccccn2)nc1N	5.8µM*	3.0%	-13.8	5.8µM*	-7.4	-11.2
C#CCOCCOCCOCCNc1nc(N2CCN(C(=O)CCCCCCCCCCNC(=O)Cn3cc(CCCCCN)nn3)CC2)nc(N2CCN(C(=O)CCCCCCCCCCNC(=O)Cn3cc(C[C@@H](C)O)nn3)CC2)n1	u	14.1%	-13.7	u	-26.7	-77.4*
c1ccc(Nc2c(-c3c[nH]c4ccccc34)nc3ccccn23)cc1	14.6µM*	8.8%	x	11.6µM*	x	x
CCCCN(C(=O)CN1C(=O)C2CCCCC2C1=O)c1c(N)n(CCCC)c(=O)[nH]c1=O (centres undefined)	4.9%	1.0%[0.505 µM]	4.7	-5.1%	-3.8	5.8
CCOC(=O)N1CCC(N(C(=O)Nc2ccccc2)C(C)CC)CC1 (centres undefined)	u	5.2%	1.9	u	4.8	4.8
Cc1ccc2nc(-c3ccc(NC(=O)c4ccc(S(C)(=O)=O)cc4)cc3)sc2c1	20.6µM*	0.0%	x	u	x	x
O=C(Nc1ccccc1)C(Cl)C(=O)c1ccccc1 (centres undefined)	6.51µM*	x	0.8	8.2µM*	x	u
Oc1ccc2ccccc2c1N=Nc1ccccn1	0.651µM*	8.8%	-84.2*	0.581µM*	-73.2*	23.3
Cc1ccc(-c2nnc(Nc3cccc(O)c3)c3ccccc23)cc1S(=O)(=O)N1CCCCC1	18.4µM*	0.4%[12.3 µM]	x	-102.0%	x	x
Cc1ccc(S(=O)(=O)N(C)C)cc1NC(=O)COC(=O)CCC1CCCCC1	-22.2%	-6.4%	6.6	-29.3%	4.0	18.1
CN(C)Cc1ccccc1-c1cc(-n2ccnc2)ncn1	-28.6%	x	x	-27.8%	x	x
CC1CCC2CC1C2(C)C (centres undefined)	x	5.9%	x	x	x	x
CC(NC(=O)C12CC3CC(CC(C3)C1)C2)C(=O)NN=Cc1ccc([N+](=O)[O-])o1 (centres undefined)	u	2.1%	1.9	u	2.8	u
CCOc1ccc(CCNC(=O)COC(=O)Cc2ccc(OC)c(OC)c2)cc1OCC	6.5%	-0.7%	1.8	-4.7%	7.0	36.1
C=CCn1c(=O)c2ccc(C(=O)NCc3ccccc3)cc2n(Cc2ccccc2Cl)c1=O	8.2µM*	2.2%	12.1	7.31µM*	0.0	10.5
C=CCSc1nnc(NC(=O)C2CSC3(C)CCC(=O)N23)s1 (centres undefined)	-4.0%	-0.1%	-3.7	6.3%	-0.4	11.0
O=C(CN1C(=O)C2CC=CCC2C1=O)NCC(=O)Nc1ccc(F)c(F)c1 (centres undefined)	-18.3%	0.6%	5.8	-1.1%	-1.2	7.4
Cc1ccc(-n2nc(CC#N)c(C#N)c2N)cc1Cl	1.5%	8.2%	6.7	-10.6%	4.3	20.7
Cc1cnnn1-c1ccc([N+](=O)[O-])cc1	-13.1%	1.2%	1.8	-12.2%	-11.3	-19.9
O=C(N/N=C/c1ccc(-c2ccccc2[N+](=O)[O-])o1)c1cncc(Br)c1	u	8.2%	-78.2*	u	-66.2*	u
CCc1ccc(-n2c(=O)c3ccc(C(=O)NCCc4ccccc4)cc3n(CC(N)=O)c2=O)cc1	u	-2.3%	3.1	20.6µM*	3.2	12.9
Cc1cc(C(=O)N2CCN(c3cccc(Cl)c3)CC2)c(C)o1	18.4µM*	4.0%	-9.1	16.4µM*	-0.7	-2.3
CN(C)C(=O)c1ccc(N=Nc2c(O)c3ccccc3[nH]c2=O)cc1	20.6µM*	x	-18.9	20.6µM*	-18.6	-22.0
SMILES	TDP1 cell CPT	TDP1 block	Six1-Eya2 inh	TDP1 cell noCPT	CtBP-E1A blk	IL1B secr inh
Cc1ccc(C(=O)O)cc1-n1c(C)cc(C=O)c1C	-2.5%	17.8µM*	-16.0	0.0%	0.0	-15.9
O=C(NC1CCCCC1)C(c1ccco1)N(C(=O)c1csnn1)C1CCCC1 (centres undefined)	u	-5.2%	-0.3	16.4µM*	-13.2	0.0
O=C(NC1CCCCC1)C(c1ccccc1)N(Cc1ccc2c(c1)OCO2)C(=O)c1cnsn1 (centres undefined)	20.6µM*	6.6%	-8.7	u	-1.7	-61.5*
CN1CCN(c2ncncc2-c2ccc(N(C)C)cc2)CC1	u	x	x	-10.4%	x	x
COc1cccc(C2=NOC(C(=O)NCc3ccc(F)cc3)C2)c1 (centres undefined)	11.6µM*	0.0%	9.7	18.4µM*	4.3	0.0
CCCCCCCCCCCCCCCC[n+]1ccc(/C=C/c2c[nH]c3ccccc23)c2ccccc21	5.01µM*	x	x	14.1µM*	x	x
Cc1ccc(CN(Cc2cc3cccc(C)c3[nH]c2=O)C(=S)NCCCN(C)C)cc1	u	4.8%	-12.4	u	-6.3	-77.5*
O=S(=O)(c1cccc(-c2nc3ccccc3s2)c1)N1CCOCC1	u	5.6%	-2.4	-17.6%	-6.7	-10.1
Cc1ccc(C(=O)N2CCN(c3ccc([N+](=O)[O-])c(NCc4ccco4)c3)CC2)cc1	u	5.8%	-18.0	16.4µM*	-29.5	-26.4
CCn1c2ccccc2c2cc(/C=N/n3cnnc3)ccc21	18.4µM*	3.0%	1.1	-29.7%	-8.7	-58.5*
CCN(CC)c1ccc(S(=O)(=O)N2CCOCC2)cc1NC(=O)COC(=O)/C=C/c1ccc(C)o1	13µM*	9.2%	-15.3	10.3µM*	-0.2	u
CCOC(=O)c1ccc(NC(=O)C2(c3ccc(Cl)cc3)CCCC2)cc1	16.4µM*	0.0%	3.4	u	10.1	-19.6
CC(=O)Nc1ccc(NC(=O)c2nc(S(=O)(=O)Cc3cccc(C)c3)ncc2Cl)cc1	0.058µM*	3.9%	-10.2	0.0461µM*	-3.1	-100.1*
Clc1ccc(OCc2nc3ccccc3[nH]2)cc1	3.7%	x	6.4	u	-1.1	-51.4*
Cc1c(N2C(=O)/C(=C\c3ccccc3O)SC2=S)c(=O)n(-c2ccccc2)n1C	7.31µM*	-2.4%	-2.2	u	-4.5	u
Cc1nc2c(nnn2Cc2ccccc2)c(=O)n1-c1ccccc1	-28.2%	5.9%	1.0	-23.6%	3.1	6.4
CC(=O)Nc1ccc(C(=O)Nc2nc(-c3cccnc3)cs2)cc1	-27.7%	70.8µM*	-5.9	u	-12.5	-18.8
COC(=O)c1ccc(Oc2ccc(C(C)(C)C)cc2)c([N+](=O)[O-])c1	u	4.3%	20.1	u	0.0	15.4

High-throughput results deposited in PubChem BioAssay by National Center for Advancing Translational Sciences (NCATS).
